According to ChEMBL document CHEMBL2218924, “A broad activity screen in support of a chemogenomic map for kinase signalling research and drug discovery” (Biochem J, 2013):

The compounds below were run against Ephrin type-A receptor 7 (Homo sapiens) (UniProt Q15375). Conditions: at 1 µM.
Ephrin type-A receptor 7 (Homo sapiens), sequence (Q15375 28-998 limits assumed): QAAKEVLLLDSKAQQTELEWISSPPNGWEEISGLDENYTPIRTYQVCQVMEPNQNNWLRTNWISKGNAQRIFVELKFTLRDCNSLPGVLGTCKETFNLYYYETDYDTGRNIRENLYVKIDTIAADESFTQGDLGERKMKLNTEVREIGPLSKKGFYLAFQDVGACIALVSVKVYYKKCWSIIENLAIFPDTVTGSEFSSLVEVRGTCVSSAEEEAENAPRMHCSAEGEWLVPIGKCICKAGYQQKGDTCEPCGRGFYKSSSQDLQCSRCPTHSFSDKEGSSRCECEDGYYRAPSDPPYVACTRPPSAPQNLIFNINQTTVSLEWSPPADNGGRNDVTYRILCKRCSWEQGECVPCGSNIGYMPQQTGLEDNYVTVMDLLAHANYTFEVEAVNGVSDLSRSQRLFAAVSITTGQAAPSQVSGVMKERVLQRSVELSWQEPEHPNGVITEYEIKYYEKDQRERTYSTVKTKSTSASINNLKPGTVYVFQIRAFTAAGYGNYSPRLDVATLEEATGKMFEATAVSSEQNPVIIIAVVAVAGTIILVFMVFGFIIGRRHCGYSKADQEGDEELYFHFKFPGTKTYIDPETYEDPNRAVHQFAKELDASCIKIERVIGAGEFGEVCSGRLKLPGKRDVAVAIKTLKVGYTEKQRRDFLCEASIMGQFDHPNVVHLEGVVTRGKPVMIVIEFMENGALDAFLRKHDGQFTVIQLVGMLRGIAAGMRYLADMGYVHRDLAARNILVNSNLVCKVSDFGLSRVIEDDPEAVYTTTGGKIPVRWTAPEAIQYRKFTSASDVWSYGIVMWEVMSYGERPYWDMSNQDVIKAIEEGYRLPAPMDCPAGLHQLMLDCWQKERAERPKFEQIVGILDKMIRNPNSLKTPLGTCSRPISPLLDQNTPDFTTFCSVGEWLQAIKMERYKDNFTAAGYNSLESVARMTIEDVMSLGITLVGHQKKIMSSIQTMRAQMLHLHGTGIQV
In the case of `COc1cc2nccc(Oc3ccc(NC(=S)NC(=O)c4ccccc4C)cc3)c2cc1OC`, the residual activity was 90%.
With `CCN(CC)CCNC(=O)c1c(C)[nH]c(/C=C2\C(=O)Nc3ccc(Cl)cc32)c1C` the residual activity was 79%.
In the case of `Cn1c2ccccc2c2c3c(c4c5ccccc5n(CCC#N)c4c21)CNC3=O`, the residual activity was 43%.
`O=c1cc(N2CCOCC2)oc2c1ccc1ccccc12` was tested, and the residual activity was 103%.
Work on `Nc1ncnc2c1c(-c1ccc(Oc3ccccc3)cc1)cn2C1CCCC1` yielded a residual activity of 94%.
For `COc1cc2nccc(Oc3ccc(NC(=O)Nc4cc(C)on4)c(Cl)c3)c2cc1OC`, the residual activity was 6%.
In the case of `O=C1Cc2c([nH]c3ccc(Br)cc23)-c2ccccc2N1`, the residual activity was 98%.
`CC(C)c1nn(-c2c(Cl)cccc2Cl)c2nc(Cc3ccc(OCCO)cc3)[nH]c(=O)c12` gave a residual activity of 97%.
`COc1cc2ncnc(Nc3cccc(Cl)c3)c2cc1OC` showed a residual activity of 73%.
For `O=c1cc(N2CCNCC2)oc2c(-c3ccccc3)cccc12`, the residual activity was 98%.
`CCCCc1c(-c2ccc(OC)cc2)[nH]c2nccnc12` gave a residual activity of 77%.
`Cn1sc(=O)n(Cc2ccccc2)c1=O` showed a residual activity of 86%.
`Nc1n[nH]c2nc3ccccc3nc12` gave a residual activity of 99%.
With `CCCC(=O)Oc1ccc2[nH]c(C(=O)c3cc4ccccc4[nH]3)cc2c1` the residual activity was 96%.
`CC(C)(C)n1nc(Cc2cccc3ccccc23)c2c(N)ncnc21` showed a residual activity of 89%.
Work on `Fc1ccc(-c2nc3n(c2-c2ccncc2)CCS3)cc1` yielded a residual activity of 99%.
`O=C1C(Cl)=C(N2C(=O)CCC2=O)C(=O)c2ccccc21` was tested, and the residual activity was 99%.
With `COc1ccc(-c2cnc3c(-c4ccsc4)cnn3c2)cc1` the residual activity was 95%.
With `O=C(CCCc1ccc(-c2ccccc2F)cc1)Nc1ccc(O)cc1` the residual activity was 102%.
Compound `Nc1ncnc2[nH]nc(Nc3ccc(F)cc3)c12` has a residual activity of 105%.
For `Nc1ncnc2c1cnn2-c1ccccc1`, the residual activity was 102%.
`CCCCc1c(-c2ccc(O)cc2)[nH]c2nccnc12` showed a residual activity of 83%.
With `CN(C)S(=O)(=O)c1ccc2c(c1)/C(=C/c1cc3c([nH]1)CCCC3)C(=O)N2` the residual activity was 94%.
`O=C(O)/C=C/c1cc(Br)c(Br)c(Br)c1Br` gave a residual activity of 109%.
`NC(=O)Nc1sc(-c2ccc(F)cc2)cc1C(N)=O` was tested, and the residual activity was 74%.
`O=C1Nc2ccc(Cl)cc2/C1=C/c1cc(Cl)c(O)c(Cl)c1` was tested, and the residual activity was 92%.

What follows are compounds tested against Ephrin type-A receptor 7 (Homo sapiens) (UniProt Q15375). Conditions: at 10 µM.
Work on `COc1ccc2c(c1)c(C1=C(c3c[nH]c4ccccc34)C(=O)NC1=O)cn2CCCN(C)C` yielded a residual activity of 44%.
`COc1cc2nccc(Oc3ccc(NC(=S)NC(=O)c4ccccc4C)cc3)c2cc1OC` was tested, and the residual activity was 56%.
Work on `CCN(CC)CCNC(=O)c1c(C)[nH]c(/C=C2\C(=O)Nc3ccc(Cl)cc32)c1C` yielded a residual activity of 24%.
`Cn1c2ccccc2c2c3c(c4c5ccccc5n(CCC#N)c4c21)CNC3=O` gave a residual activity of 39%.
In the case of `O=c1cc(N2CCOCC2)oc2c1ccc1ccccc12`, the residual activity was 84%.
With `CSc1nc(-c2ccc(F)cc2)c(-c2ccnc(NC(C)c3ccccc3)c2)[nH]1` (stereo not given) the residual activity was 95%.
`Nc1ncnc2c1c(-c1ccc(Oc3ccccc3)cc1)cn2C1CCCC1` was tested, and the residual activity was 66%.
`COc1cc2nccc(Oc3ccc(NC(=O)Nc4cc(C)on4)c(Cl)c3)c2cc1OC` showed a residual activity of 1%.
`O=C1Cc2c([nH]c3ccc(Br)cc23)-c2ccccc2N1` was tested, and the residual activity was 72%.
Work on `CC(C)c1nn(-c2c(Cl)cccc2Cl)c2nc(Cc3ccc(OCCO)cc3)[nH]c(=O)c12` yielded a residual activity of 88%.
`COc1cc2c(cc1OC)-c1n[nH]c(Nc3cccc(F)c3)c1C2` was tested, and the residual activity was 64%.
`COc1cc2ncnc(Nc3cccc(Cl)c3)c2cc1OC` gave a residual activity of 22%.
`O=c1cc(N2CCNCC2)oc2c(-c3ccccc3)cccc12` gave a residual activity of 88%.
Compound `CCCCc1c(-c2ccc(OC)cc2)[nH]c2nccnc12` has a residual activity of 73%.
`Cn1sc(=O)n(Cc2ccccc2)c1=O` was tested, and the residual activity was 86%.
Compound `Nc1n[nH]c2nc3ccccc3nc12` has a residual activity of 79%.
Work on `CCCC(=O)Oc1ccc2[nH]c(C(=O)c3cc4ccccc4[nH]3)cc2c1` yielded a residual activity of 86%.
With `CC(C)(C)n1nc(Cc2cccc3ccccc23)c2c(N)ncnc21` the residual activity was 33%.
For `Fc1ccc(-c2nc3n(c2-c2ccncc2)CCS3)cc1`, the residual activity was 84%.
`O=C1C(Cl)=C(N2C(=O)CCC2=O)C(=O)c2ccccc21` was tested, and the residual activity was 92%.
In the case of `COc1ccc(-c2cnc3c(-c4ccsc4)cnn3c2)cc1`, the residual activity was 95%.
Compound `O=C(CCCc1ccc(-c2ccccc2F)cc1)Nc1ccc(O)cc1` has a residual activity of 104%.
In the case of `Nc1ncnc2c1cnn2-c1ccccc1`, the residual activity was 97%.
`CCCCc1c(-c2ccc(O)cc2)[nH]c2nccnc12` showed a residual activity of 39%.
With `CN(C)S(=O)(=O)c1ccc2c(c1)/C(=C/c1cc3c([nH]1)CCCC3)C(=O)N2` the residual activity was 79%.
Compound `O=C(O)/C=C/c1cc(Br)c(Br)c(Br)c1Br` has a residual activity of 92%.
`NC(=O)Nc1sc(-c2ccc(F)cc2)cc1C(N)=O` was tested, and the residual activity was 25%.
`O=C1Nc2ccc(Cl)cc2/C1=C/c1cc(Cl)c(O)c(Cl)c1` gave a residual activity of 71%.

What follows are compounds tested against T1, Ephrin type-A receptor 8 (Homo sapiens) (UniProt P29322). Conditions: at 1 µM.
T1 sequence (whole entry): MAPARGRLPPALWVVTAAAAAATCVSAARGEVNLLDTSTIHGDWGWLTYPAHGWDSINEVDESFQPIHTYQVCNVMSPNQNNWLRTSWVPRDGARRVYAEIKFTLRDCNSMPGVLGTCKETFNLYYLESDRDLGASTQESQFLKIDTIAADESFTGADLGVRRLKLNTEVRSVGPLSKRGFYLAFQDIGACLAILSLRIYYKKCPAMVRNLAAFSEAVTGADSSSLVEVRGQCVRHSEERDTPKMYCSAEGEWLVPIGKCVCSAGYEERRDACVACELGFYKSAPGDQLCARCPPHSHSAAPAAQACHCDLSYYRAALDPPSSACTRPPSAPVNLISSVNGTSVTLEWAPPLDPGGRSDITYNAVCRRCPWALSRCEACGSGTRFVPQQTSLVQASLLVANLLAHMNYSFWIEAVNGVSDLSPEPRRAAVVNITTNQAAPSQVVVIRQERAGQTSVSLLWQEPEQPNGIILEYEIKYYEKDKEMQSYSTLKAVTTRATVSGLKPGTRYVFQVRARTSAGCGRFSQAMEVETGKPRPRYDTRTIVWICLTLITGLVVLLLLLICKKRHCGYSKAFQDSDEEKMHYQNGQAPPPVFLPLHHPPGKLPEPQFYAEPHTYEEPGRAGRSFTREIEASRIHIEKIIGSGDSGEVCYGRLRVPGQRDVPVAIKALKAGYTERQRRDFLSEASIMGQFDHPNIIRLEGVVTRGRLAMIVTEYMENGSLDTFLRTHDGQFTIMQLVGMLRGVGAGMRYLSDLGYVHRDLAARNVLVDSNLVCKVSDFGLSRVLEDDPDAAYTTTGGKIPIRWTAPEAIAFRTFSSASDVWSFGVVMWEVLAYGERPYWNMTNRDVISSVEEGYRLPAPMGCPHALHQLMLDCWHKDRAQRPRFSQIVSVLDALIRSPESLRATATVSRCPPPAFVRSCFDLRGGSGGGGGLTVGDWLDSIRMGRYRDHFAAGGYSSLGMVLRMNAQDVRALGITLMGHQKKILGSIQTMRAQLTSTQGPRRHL
`COc1ccc2c(c1)c(C1=C(c3c[nH]c4ccccc34)C(=O)NC1=O)cn2CCCN(C)C` showed a residual activity of 100%.
With `COc1cc2nccc(Oc3ccc(NC(=S)NC(=O)c4ccccc4C)cc3)c2cc1OC` the residual activity was 75%.
For `CCN(CC)CCNC(=O)c1c(C)[nH]c(/C=C2\C(=O)Nc3ccc(Cl)cc32)c1C`, the residual activity was 100%.
`O=c1cc(N2CCOCC2)oc2c1ccc1ccccc12` showed a residual activity of 100%.
`CC(C)[C@H](CO)Nc1nc(Nc2cc(N)cc(Cl)c2)c2ncn(C(C)C)c2n1` gave a residual activity of 93%.
In the case of `Nc1ncnc2c1c(-c1ccc(Oc3ccccc3)cc1)cn2C1CCCC1`, the residual activity was 84%.
In the case of `COc1cc2nccc(Oc3ccc(NC(=O)Nc4cc(C)on4)c(Cl)c3)c2cc1OC`, the residual activity was 1%.
In the case of `O=C1Cc2c([nH]c3ccc(Br)cc23)-c2ccccc2N1`, the residual activity was 95%.
For `CC(C)c1nn(-c2c(Cl)cccc2Cl)c2nc(Cc3ccc(OCCO)cc3)[nH]c(=O)c12`, the residual activity was 94%.
`COc1cc2c(cc1OC)-c1n[nH]c(Nc3cccc(F)c3)c1C2` was tested, and the residual activity was 69%.
`COc1cc2ncnc(Nc3cccc(Cl)c3)c2cc1OC` showed a residual activity of 85%.
For `O=c1cc(N2CCNCC2)oc2c(-c3ccccc3)cccc12`, the residual activity was 102%.
In the case of `O=C1NC(=O)c2c1c1c3ccccc3[nH]c1n1cncc21`, the residual activity was 88%.
Compound `Cn1sc(=O)n(Cc2ccccc2)c1=O` has a residual activity of 87%.
`CCCC(=O)Oc1ccc2[nH]c(C(=O)c3cc4ccccc4[nH]3)cc2c1` was tested, and the residual activity was 92%.
Compound `CC(C)(C)n1nc(Cc2cccc3ccccc23)c2c(N)ncnc21` has a residual activity of 33%.
For `Fc1ccc(-c2nc3n(c2-c2ccncc2)CCS3)cc1`, the residual activity was 97%.
Work on `O=C1C(Cl)=C(N2C(=O)CCC2=O)C(=O)c2ccccc21` yielded a residual activity of 96%.
`COc1ccc(-c2cnc3c(-c4ccsc4)cnn3c2)cc1` showed a residual activity of 98%.
For `O=C(CCCc1ccc(-c2ccccc2F)cc1)Nc1ccc(O)cc1`, the residual activity was 103%.
`Nc1ncnc2c1cnn2-c1ccccc1` showed a residual activity of 100%.
Work on `CCCCc1c(-c2ccc(O)cc2)[nH]c2nccnc12` yielded a residual activity of 90%.
With `CN(C)S(=O)(=O)c1ccc2c(c1)/C(=C/c1cc3c([nH]1)CCCC3)C(=O)N2` the residual activity was 96%.
With `O=C(O)/C=C/c1cc(Br)c(Br)c(Br)c1Br` the residual activity was 100%.
Work on `NC(=O)Nc1sc(-c2ccc(F)cc2)cc1C(N)=O` yielded a residual activity of 84%.
`O=C1Nc2ccc(Cl)cc2/C1=C/c1cc(Cl)c(O)c(Cl)c1` gave a residual activity of 90%.
